VDR inh – Inhibitors of the vitamin D receptor (VDR): qHTS. Vitamin D3 receptor (Homo sapiens), P11473. actives 0.93% (n = 400,000). Potency, µM, for inactives: max response, negative = inhibition, actives largely listed as inhibitors. AID 504847, 2011. VDR-SRC2-3 peptide fluorescence polarization, 2 h; further: potency means the concentration at half of the fitted maximal effect
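VDR–SRC2-3 interaction, FP format. Cmpds 23 nl via pintool, brief spin, 2 h ambient incubation.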
CCT modulator – High-Throughput Screening for Modulators of Cytosolic Chaperonin Activity. purified chaperonin ATPase assay, HTRF ADP detection, 30 min. activity change, % (concentration not given with the values), hits read low. actives 0.3% (n = 360,000). AID 651819, 2012; in the data active means activity change below about -30%
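We incubate TRiC, 40 or 20 nM final, with library compounds at 76 uM and 10 uM ATP for 30 min at 37 °C. ADP formed is detected with Transcreener HTRF reagents after 30 min at room temperature.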
Mm-Cpn inhibitor – Inhibitors of TCP-1 ring complex (TRiC) of Methanococcus maripaludis (MmCpn): qHTS; actives 0.031% (n = 330,000); purified Mm-Cpn ATPase, ADP Transcreener TR-FRET; AID 504842, 2011; Potency, µM (doses to about 76.9 µM), inactives show at the highest dose activity, negative = inhibition, actives largely listed as inhibitors; Chaperonin Mm-Cpn (Methanococcus maripaludis); further: potency means the concentration at half of the fitted maximal effect; nearly all actives have a fitted effect of over 80% in size
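Quantitative HTS used 25 nM Mm-CPN and 10 uM ATP in magnesium/KCl Tris buffer, pH 7.4, with 1 mM DTT. Hydrolysis ran 30 min at 37°C; ADP was read by HTRF.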
PLK1 PBD block – qHTS for Inhibitors of PLK1-PDB (polo-like kinase 1 - polo-box domain): Primary Screen; Serine/threonine-protein kinase PLK1 (Homo sapiens), P53350; Plk1 PBD binding of FITC phosphopeptide, fluorescence polarization; Potency, µM, for the others: max response, negative = inhibition, hits mostly inhibitors; actives 2.8% (n = 360,000); further: potency means the concentration at half of the fitted maximal effect; series mostly up to about 57 µM; nearly all actives have a fitted effect of over 65% in size
Target sequence (P53350 whole entry, looked up, the tested form may be a part): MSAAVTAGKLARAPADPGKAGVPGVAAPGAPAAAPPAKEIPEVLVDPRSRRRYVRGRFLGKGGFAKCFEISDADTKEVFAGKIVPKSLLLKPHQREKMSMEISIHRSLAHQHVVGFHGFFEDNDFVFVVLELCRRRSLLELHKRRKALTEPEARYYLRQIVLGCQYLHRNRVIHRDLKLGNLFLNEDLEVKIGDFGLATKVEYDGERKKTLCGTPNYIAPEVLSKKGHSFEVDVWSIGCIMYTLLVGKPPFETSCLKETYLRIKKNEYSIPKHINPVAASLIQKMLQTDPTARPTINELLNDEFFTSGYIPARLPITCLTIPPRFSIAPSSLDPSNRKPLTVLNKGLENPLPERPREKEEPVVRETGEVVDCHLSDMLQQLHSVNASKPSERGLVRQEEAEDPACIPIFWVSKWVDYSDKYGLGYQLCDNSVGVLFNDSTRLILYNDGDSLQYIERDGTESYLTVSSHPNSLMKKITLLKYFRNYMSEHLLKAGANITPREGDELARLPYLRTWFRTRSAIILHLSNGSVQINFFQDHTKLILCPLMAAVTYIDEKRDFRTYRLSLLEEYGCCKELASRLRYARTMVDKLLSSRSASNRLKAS
G9a block – qHTS Assay for Inhibitors of Histone Lysine Methyltransferase G9a; Potency, µM (highest dose often 102 µM), for the others: at the top dose activity, negative = inhibition, most hits filed as inhibitors; actives 8.8% (n = 350,000); Histone-lysine N-methyltransferase EHMT2 (Homo sapiens), Q96KQ7; G9a H3K9 monomethylation, AlphaScreen, 2 h; further: potency means the concentration at half of the fitted maximal effect; nearly all actives have a fitted effect of over 75% in size
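Step 1: enzyme (final 20 nM) with compound, 15 min RT. Step 2: substrate peptide 500 nM and SAM 20 uM, 2 h RT. Step 3: anti-H3K9me1 antibody and AlphaScreen beads, 10 min, then plate read.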
Sfp PPTase inh – qHTS Assay for Inhibitors of Bacillus subtilis Sfp phosphopantetheinyl transferase (PPTase) | 4'-phosphopantetheinyl transferase ffp (Bacillus subtilis), Q9F4F7 | Biochemical Sfp PPTase activity, qHTS | Potency, µM, for inactives: largest response in the series, negative = inhibition, most hits filed as inhibitors | actives 3.5% (n = 310,000);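 further: the enzyme is Sfp with the accession as filed and its product quenches rhodamine fluorescence; potency means the concentration at half of the fitted maximal effect; 0% = enzyme reaction without inhibitor and -100% = no enzyme wells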
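Step 1, compound plus 15 nM Sfp-PPTase, 15 min, room temperature. Step 2, add rhodamine-CoA (5 uM) and BHQ-2-YbbR (12.5 uM). Step 3, read 525/598 nm fluorescence at 0 and 30 min.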
* = called active by the depositor; ? = inconclusive; / = not tested or not shown; [ ] = remark or other dose. Rows were chosen to be rich in hits. Some 10% of all compounds tested hit in one or more screens of this group. Unless noted, the call rests on the fitted dose curve; in most records, active means well fitted curve in the direction sought with a large enough effect; inconclusive means small, poorly fitted or top-dose-only effect, or another doubt; inactive means no such curve, though single readings can be large; an effect the other way counts as inactive or inconclusive. Unless noted, on the % scale 0 is the no-effect control and ±100 the full control effect.

SMILES	VDR inh	CCT modulator	Mm-Cpn inhibitor	PLK1 PBD block	G9a block	Sfp PPTase inh
c1ccc2[nH]c(CSc3nc4ccccc4s3)nc2c1	5%	0	-1%	-4%	-32%	-3%
COc1ccc(CNC(=O)c2cccc(-n3cnc4cccnc43)c2C)cc1	-6%	/	/	/	-25%[59 µM]	/
O=C(COC(=O)Cc1ccc(Cl)cc1)Nc1ccc2[nH]c(=O)[nH]c2c1	-3%	0	1%	-1%	50µM*	/
Cc1cc(C(C)C)n2c(nc3ccccc32)c1C#N	/	/	-5%	/	33%	25%
CCOC(=O)CSc1nnc(NC(=O)CN2CCCCC2)s1	-28%	2	0%	27µM*	5%[12.7 µM]	-13%
Cc1nc(NC(=O)C2CCCC2)sc1Cc1ccc2c(c1)OCO2	15%	2	-6%	-2%	?	-12%
Cc1ccc2c(c1C)NC(C)CC2C (stereo unspecified)	-12%	0	1%	?	14µM*	-11%
Cc1ccc(N2NC(=O)/C(=C/c3ccc(-c4ccc(Cl)c(C(=O)O)c4)o3)C2=O)cc1C	5%	-3	1%	?	?	11%
COc1ccc(CCN(Cc2cc3ccc(C)cc3n3nnnc23)C(C)=O)cc1OC	40µM*	0	0%	3.4µM*	-15%	9%
COc1ccc(OCCn2nnc3sc4c(c3c2=O)CCCC4)cc1	13%	/	/	/	-3%[59 µM]	/
COc1ccc(-n2c(SCC(=O)N3CCCCC3C)nnc2-c2cccnc2)cc1 (stereo unspecified)	4%	0	-1%	-7%	40µM*	?
Cc1onc(-c2ccccc2)c1C(=O)OCC(=O)Nc1ccc2c(c1)OCO2	2%	-43*	-1%	-12%	9%[59 µM]	-4%
C=CCN1CC(C(=O)N(CCCN(C)C)C(=O)NCC)CC2c3cccc4[nH]cc(c34)CC21 (stereo unspecified)	-3%	/	/	/	9%[12.7 µM]	13%
O=C(CCC(=O)N1CCOc2ccccc21)NC1CCN(Cc2ccccc2)CC1	3%	1	1%	-6%	-5%	9%
COc1cc2c(cc1OC)CN(CC(=O)Nc1cccc([N+](=O)[O-])c1)CC2	-17%	-1	0%	-11%	?	14%
CCOc1ccc(CN2CCN(CC(O)Cn3c4ccccc4c4ccccc43)CC2)cc1 (stereo unspecified)	-12%	0	-1%	3%	45µM*	?
CCOC(=O)c1ccc(NC(=O)CC2SC(=NC)N(C)C2=O)cc1 (stereo unspecified)	10%	0	0%	-11%	-28%[12.7 µM]	1%
O=C(O)[C@H]1CN(CCCP(=O)(O)O)CCN1	2%	/	/	/	/	8%
CCn1c(C)c(C(C)=O)c(N2CCN(c3ccc(OC)cc3)CC2)nc1=S	3%	1	2%	?	35µM*	22µM*
Cc1cc(C)n(-c2nc(C)nc(N)n2)n1	-7%	3	0%	12µM*	8%[59 µM]	-5%
O=C(CCc1nnc2ccc(NCc3ccccc3)nn12)NC1CCCCC1	-13%	-1	-5%	24µM*	-6%	5%
Cc1ccc(C(c2nnnn2C2CCCC2)N2CCc3ccccc32)cc1 (stereo unspecified)	12%	-1	-5%	-7%	?	-6%
O=C(CCSCCc1ccccn1)Nc1ccc(Cl)cc1	-8%	/	/	/	5%[59 µM]	/
O=C(Nc1ccc(N2CCN(C(=O)c3ccccc3)CC2)c(Cl)c1)c1ccc(Br)o1	-12%	2	-9%	-7%	45µM*	6%
C[C@@H](O)C1NC(=O)[C@H](CCCCN)NC(=O)c2cc([N+](=O)[O-])cc(I)c2NCCC[C@@H](C(N)=O)NC1=O (stereo partly specified)	4%	-2	-2%	-2%	50µM*	-16%
SMILES	VDR inh	CCT modulator	Mm-Cpn inhibitor	PLK1 PBD block	G9a block	Sfp PPTase inh
CCOC(=O)C1=C(O)C(=O)NC(c2ccccc2)=C(OCC)C1	-6%	-2	-2%	1%	45µM*	-2%
CCCC(C(=O)Nc1ccc2c(C)cc(=O)oc2c1)c1ccccc1 (stereo unspecified)	6%	-2	1%	-9%	22µM*	-19%
CC(=O)[C@]1(O)Cc2c(O)c3c(c(O)c2[C@@H](O[C@H]2C[C@H](N)[C@H](O)[C@H](C)O2)C1)C(=O)c1ccccc1C3=O	?	-4	/	5.3µM*	13µM*	-21%
Oc1ccc(/C=N/n2c(-c3ccccc3)n[nH]c2=S)cc1Br	-6%	-1	-1%	-5%	0.89µM*	-26%
CCC(CC)c1nnc(NC(=O)CN2C(=O)c3ccccc3C2=O)s1	5%	2	-4%	-18%	45µM*	-10%
Cc1nc(SCC(=O)Nc2nc3ccccc3s2)n[nH]1	8%	1	-3%	-2%	79µM*	4%
N=c1n(CC(=O)c2ccc(Br)cc2)c2ccccc2n1Cc1ccccc1	-9%	-1	-5%	2%	10%[0.501 µM]	/
Cc1ccc(S(=O)(=O)n2nc(OC(=O)c3c(-c4ccccc4Cl)noc3C)cc2N)cc1	-21%	0	3%	2.7µM*	-13%[2.33 µM]	16%
COCCn1c(-c2ccc(OC)cc2)cnc1SCC(=O)Nc1cccc2ccccc12	12%	-2	-2%	0%	35µM*	6%
CC(=O)c1ccc(S(=O)(=O)NCC(=O)N2CCN(C/C=C/c3ccccc3)CC2)cc1	-16%	0	-1%	27µM*	7.9µM*	/
Cc1ccc(C(=O)NCC(=O)OC(C)C(=O)Nc2ccc(N(C)C)cc2)cc1C (stereo unspecified)	6%	0	-5%	2%	25µM*	7%
CCCCN1C(C)=CC(=C2C(=O)c3ccccc3C2=O)C=C1C	-2%	2	0%	-23%	-45%	8%
CCOc1ccc(CNC(=O)CCCn2c(=O)c3cccn3c3ccccc32)cc1	0%	/	/	/	?	/
CC[n+]1c(/C=C(\C)OC)sc2ccccc21	13%	0	-9%	7%	?	-11%
COc1ccc(N2CCN(C(=O)c3ccc4c(c3)NC(=O)C(CSCc3ccccc3F)N4)CC2)cc1 (stereo unspecified)	/	-4	/	?	/	/
Cc1ccc(-n2[nH]c(C)c(C=Nc3cc(C)ccn3)c2=O)cc1	0%	-1	-1%	-14%	?	-3%
CCn1c2ccccc2c2cc(CN3CCN(Cc4ccccc4C)CC3)ccc21	-15%	/	/	/	1.8µM*	/
Cc1ccc(O)c(N=Nc2ccc(S(=O)(=O)N3CCCC3)cc2)c1	-11%	-3	-2%	-3%	8.9µM*	5%
O=c1cccc2n1Cc1cc3ccccc3nc1-2	-2%	1	-6%	-9%	45µM*	12%
COc1ccc(C)cc1S(=O)(=O)Nc1cc2c3c(c1)CCN3C(=O)CC2	1%	-1	0%	0%	-2%[0.501 µM]	/
CCCCNc1nc(C)nc2c1nc(-c1ccccc1)n2C(C)CCCN(CC)CC (stereo unspecified)	/	/	/	/	/	-3%

Assay outcomes deposited in PubChem by National Center for Advancing Translational Sciences (NCATS).
